# HIV RNase H inh-1 – blocks HIV-1 RNase H cleavage of RNA/DNA duplex; P04585; 65,000 compounds, 1.9% hits; inhibition, % at 10 µM; AID 565; RT-RNase H RNA/DNA duplex cleavage, fluorescence; in the data active means inhibition above about 50%
# RmlCD inh mix – inhibitors of RmlC and RmlD coupled enzymes. inhibition, % at 5.5 µM. 110,000 compounds, 0.39% hits. RmlC/RmlD coupled enzyme inhibition, 384-well mixture HTS. AID 1532; in the data active means inhibition above about 30%, passing the limit was not always enough; inconclusive means no clear call, values can overlap the other calls
# HIV RNase H inh-2 – confirmation of HIV-1 reverse transcriptase RNase H inhibitors. shares compounds with HIV RNase H inh-1. Recombinant RT RNase H, fluorescent RNA/DNA duplex cleavage. inhibition, % at 10 µM. 1,000 compounds, 39% hits; in the data active means inhibition above about 48%; inconclusive means no clear call, values can overlap the other calls
# The depositor's hits bear a star; i = inactive; ? = inconclusive; . = not tested or not shown. Many of the other results were omitted from the sample, so hits are more common in it than they were.
SMILES,HIV RNase H inh-1,RmlCD inh mix,HIV RNase H inh-2
Cc1ccc(OCC(=O)Nc2ccc(O)c(-c3nc4ccccc4o3)c2)cc1,70*,.,26
COc1ccc(C(=O)n2ccc(C)n2)cc1Br,-24,.,.
CCOC(=O)c1c(-c2ccccc2)csc1NC(=O)c1ccc(N2C(=O)CCC2=O)cc1,.,20,.
CCOc1ccc(-c2nn3c(-c4ccccc4)nnc3s2)cc1,87*,-9,17
COc1cc(OC)c2c(C)c(Cl)c(=O)oc2c1,-8,9,.
Cc1oncc1C(=O)Nc1ccc(C(F)(F)F)cc1,-16,-10,.
COC(=O)c1cc(C(=O)OC)cc(S(=O)(=O)Nc2ccc(Cl)c(N)c2)c1,-3,6,.
CCCCCSc1nc2c(c(=O)[nH]c(=O)n2C)n1CC,73*,-3,42
CSc1nc2sc3c(c2c2nnnn12)CCC3,41,.,.
CCOc1ccc(N(CC(=O)N2CCc3ccccc32)S(=O)(=O)c2c(C)noc2C)cc1,5,-5,.
CNC(=O)N(c1ccccc1)c1ccccc1,-13,-16,.
CCOC(=O)c1cc(-c2ccc(C)cc2)n(CCC(=O)NCCN(C)C)c1C,3,?,.
Cc1ccccc1NC(=O)c1c(O)c2cccc3c2n(c1=O)CC3,52*,.,97*
O=c1/c(=C/c2cccc3ccccc23)sc2ncnn12,96*,-4,0
N#Cc1c(N)nc2c(c1-c1cccnc1)CCCCC2,-13,-10,.
COc1ccc(N2CSC3=C(C#N)C(c4ccc(OC)c(OC)c4)CC(=O)N3C2)c(OC)c1 (centres undefined),82*,13,67*
CCNC(=S)N/N=C/c1ccc(OCC(=O)Nc2ccc(C)cc2)cc1,.,10,.
CCCCN(C)C(=O)c1oc2ccc(S(=O)(=O)N3CCCCCC3)cc2c1C,-37,-50,.
CCOc1nc(CC)nc(NC(=O)NS(=O)(=O)c2ccccc2Cl)n1,-7,2,.
COC(=O)CSc1nc2c(c(=O)n(C)c(=O)n2C)n1CCC(C)C,74*,-8,24
COc1ccc(-c2nnc3ccc(SCC(=O)N4CCN(c5ccccc5)CC4)nn23)cc1,36,.,.
Cc1cc(C)n(C(=O)CNC(=O)CCc2ccccc2)n1,-6,5,.
Cc1[nH]c2ccc(-c3nnc(SCC(=O)NCc4ccco4)n3Cc3ccccc3)cc2c1C,9,-9,.
O=C1C(Cl)=C(N2CCOCC2)C(=O)N1c1ccccc1Cl,70*,-8,27
O=C(Nc1ccc(-c2nc3c(ccc4ccccc43)o2)cc1)c1ccco1,.,-16,.
SMILES,HIV RNase H inh-1,RmlCD inh mix,HIV RNase H inh-2
CN1CSC2=C(C#N)C(c3cccc(OCc4ccccc4)c3)CC(=O)N2C1 (centres undefined),73*,-9,60*
CCOc1cc(NC(=O)c2ccccc2C)c(OCC)cc1NC(=O)C1=Cc2ccccc2OC1,.,90,.
CSCSC1=C(C#N)C(c2ccccc2Cl)C(C(C)=O)=C(C)N1 (centres undefined),70*,-3,42
CC(=O)c1ccccc1Oc1nc(CN2CCOCC2)nc2scc(-c3cccs3)c12,-26,-13,.
Cc1cccc(N(C)S(=O)(=O)c2ccc3[nH]c(=O)c(=O)[nH]c3c2)c1,-12,-12,.
COc1ccc(-c2c(C)oc3c(CN4CCN(CCO)CC4)c(O)ccc3c2=O)cc1OC,-4,.,.
Cc1cc(NS(=O)(=O)c2ccccc2)cc(Cl)c1O,78*,-6,9
CCC1CCCCN1S(=O)(=O)c1ccc(C(=O)Nc2nnc(-c3cccs3)o2)cc1 (centres undefined),32,.,.
c1cncc(-c2nn3c(Cn4cnc5ccccc54)nnc3s2)c1,97*,-6,68*
CCCOc1ccc(-c2nnn(CC(=O)c3c[nH]c4ccccc34)n2)cc1,.,-8,.
CCCCCCn1c(SCC(=O)OC)nc2c1c(=O)[nH]c(=O)n2C,93*,7,66*
CCOCCCNC(=O)C(NC(=O)c1cnccn1)c1ccc(C)cc1 (centres undefined),.,-38,.
Cc1cc(NC(=O)c2cc(C3CC3)on2)n(-c2ccccc2)n1,-2,14,.
CCc1ccc(OCC(=O)Nc2ccc(-c3nc4ccccc4o3)c(O)c2)cc1,68*,-195,?
O=c1[nH]cnc2cc(Cl)ccc12,-7,.,.
COC(=O)c1sc(NC(C)=O)c(C(=O)OC)c1C,58*,1,0
CC(C)n1c(SCC(N)=O)nc2c1c(=O)[nH]c(=O)n2C,61*,11,4
COc1ccc(OC)c(N(CC(=O)N2CCc3ccccc3C2)S(C)(=O)=O)c1,.,-1,.
CC(=O)Oc1cc2oc(=O)cc(C)c2cc1OC(C)=O,-5,i,.
O=c1cc(/C=C/c2ccccc2)oc2ccccc12,.,-4,.
COC(=O)c1ccc2c(c1)NC(=O)C(N1CCCCC1)S2 (centres undefined),4,-25,.
COc1ccc(N2CSC3=C(C#N)C(c4cc(OC)c(OC)cc4OC)CC(=O)N3C2)c(OC)c1 (centres undefined),86*,7,73*
Cc1cc(-c2nc3c4c5c(sc4[nH]c(=O)n3n2)CCC5)c(C)o1,81*,-7,?
CCOC(=O)c1c(-c2ccco2)csc1NC(=O)CSc1nnc(N)s1,.,-10,.
O=C(Oc1ccc2cc(Br)ccc2c1)c1cccnc1,.,2,.
SMILES,HIV RNase H inh-1,RmlCD inh mix,HIV RNase H inh-2
CCCCNC(=O)C1CC(=O)N(c2ccc(OC)cc2)C1c1ccc(OC)cc1 (centres undefined),.,-3,.
Cc1oc2cc(O)ccc2c(=O)c1N1C(=O)c2ccccc2C1=O,3,4,.
COc1ccc(CN(Cc2cccnc2)S(=O)(=O)c2ccc(-n3cnnn3)c(C)c2)cc1OC,-11,1,.
Cc1c(C(N)=O)sc(N)c1C(=O)OC(C)C,84*,2,42
O=C(Nc1cnn(Cc2ccc(F)cc2)c1)c1cc2nc(-c3ccco3)cc(C(F)(F)F)n2n1,59*,?,26
COc1ccc(-c2nc(C#N)c(N3CCOCC3)o2)cc1OC,-20,26,.
O=S(=O)(Nc1ccc2nc(-c3ccc(Br)o3)[nH]c2c1)c1ccccc1,45,17,.
COc1ccc(-c2nnc3sc(-c4c(OC)cccc4OC)nn23)cc1,2,.,.
Cc1ccc(-c2ccc(=O)n(CC(=O)N3CCN(c4cccc(C)c4)C(C)C3)n2)cc1 (centres undefined),-23,-2,.
CCOC(=O)CSc1nnc(-c2ccccc2OC)o1,-8,9,.
CCOC(=O)c1sc(N)nc1-c1ccccc1,71*,-11,38
CC(C)c1ccc2oc(-c3ccc(NC(=O)c4ncn[nH]4)cc3)nc2c1,74*,11,58*
N#Cc1sc2nc(-c3ccccc3)cc(-c3ccco3)c2c1N,95*,5,-5
O=C(NCc1ccco1)c1c2c(nc3ccccc13)CCC2,65*,.,22
Cc1c(CN(C)C(=O)c2sc3cc(Cl)ccc3c2Cl)cnn1C,.,7,.
CCN1C(=O)C(CC(=O)Nc2ccc(Br)cc2)N(CCCc2ccccc2)C1=S (centres undefined),.,2,.
CC1=CC(=O)c2c(O)ccc(O)c2C1=O,.,-8,.
O=C(Nc1nnc(Cc2ccccc2)s1)c1ccco1,.,3,.
CC(=O)N1CCc2cc(S(=O)(=O)NC(CC(C)C)C(=O)Nc3cc(C(=O)O)ccc3C)ccc21 (centres undefined),61*,.,22
CCC(C)(C(=O)NC1CCCC1)N(C(=O)CC1NC(=O)NC1=O)c1ccc(C)cc1 (centres undefined),.,-6,.
